Assay outcomes as filed in PubChem.
Compounds with a hit are over-represented: about 2.7% of the library has one in this group of screens.
MPTP block = mitochondrial permeability transition pore inhibitors, primary screen, biochemical, isolated mouse mitochondria, absorbance. Ca2+ swelling absorbance, 30 min. inhibition, % at 10 µM. 360,000 compounds, 1.4% hits;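 active means inhibition of 50% or more, scaled per plate between neutral and stimulator controls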;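 further: 0% = DMSO wells given calcium and 100% = 1 mM EGTA wells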
NadD block = inhibitors of S. aureus NadD, primary screen, biochemical, colorimetric, uHTS | Nicotinate-nucleotide adenylyltransferase NadD (Staphylococcus aureus N315) | purified NadD enzyme, colorimetric absorbance read-out | inhibition, % at 20 µM | 360,000 compounds, 0.78% hits; in the data active means inhibition above about 26%
aDG glyco up = activators of alpha-DG glycosylation, primary screen, uHTS, Pro5-aDG cells, AlphaScreen; AID 624168, 2012; 360,000 compounds, 0.22% hits; alpha-DG glycosylation AlphaScreen (IIH6); 0% Pro5, 100% B10-LARGE cell signal; activation, % at 10 µM;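 active means activation of at least 8% versus controls, or a plate z-score of at least 8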;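 further: Pro5 are CHO cells carrying HIG-tagged alpha-DG that lacks glycosylation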
TAG inh = inhibitors of triacylglycerol accumulation, primary screen, cell-based, uHTS, fluorescence, H9c2; inhibition, % at 12.5 µM; H9c2 cells, Nile Red lipid (TAG) fluorescence; cells loaded with 200 µM oleic acid; 230,000 compounds, 0.66% hits;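 active means pattern-corrected inhibition of lipid staining of at least 50% with the nuclear-stain viability signal not falling by more than 50%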;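 further: 0% = DMSO wells and 100% = triacsin C control wells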
NadD conf = inhibitors of S. aureus NadD, confirmation, biochemical, colorimetric, single concentration; shares compounds with NadD block; purified S. aureus NadD, colorimetric enzyme assay; inhibition, % at 20 µM; 2,000 compounds, 13% hits; AID 624309, 2012; in the data active means inhibition mostly above about 42%, no sharp cut-off; inactive means mostly below about 42%
* marks the source's active call; other numbers are inactive results; . = no result shown.

SMILES | MPTP block | NadD block | aDG glyco up | TAG inh | NadD conf
Cc1ccc(C)c(N2CCN(C(=O)c3ccc4nc(-c5ccco5)c(-c5ccco5)nc4c3)CC2)c1 | 18 | 64* | 0 | 25 | 12
O=C(O)CC/C(=C/c1cccc(NC(=O)c2ccccc2Cl)c1)c1nc2ccccc2s1 | 2 | 47* | 0 | 12 | 40
O=C(CSc1nnc(SCc2ccccc2)s1)N/N=C/C=C/c1ccco1 | 1 | 48* | 0 | 6 | 43*
Cc1cccc(N2CC(C(=O)Nc3nnc(SCCN4CCOCC4)s3)CC2=O)c1 (configuration not stated) | 0 | 27* | 0 | -5 | 20
CCCCN(C(=O)CN1C(=O)C2CCCCC2C1=O)c1c(N)n(CCC)c(=O)[nH]c1=O (configuration not stated) | -3 | 4 | 0 | -8 | .
Cc1ccc(NC(=O)C2CCCN(S(=O)(=O)c3ccc4c(c3)oc(=O)n4C)C2)nc1 (configuration not stated) | -1 | 6 | 0 | -11 | .
Cc1cc2nc(-c3ccc(SCC(=O)Nc4ccc5c(c4)OCCO5)nc3)[nH]c2cc1C | 1 | 30* | 1 | . | 20
O=C(C[C@H]1C=C[C@@H](NS(=O)(=O)c2ccccc2)[C@@H](CO)O1)NCc1ccc(Cl)c(Cl)c1 | 3 | . | 0 | . | .
COc1ccccc1-c1cc2nc(-c3ccccc3)cc(N3CCN(C(=O)c4ccoc4)CC3)n2n1 | 2 | 47* | 0 | 13 | 32
O=C(O)CCn1cc(/C=C2\SC(=S)NC2=O)c(-c2ccccc2)n1 | -1 | -1 | 1 | . | .
Cc1oc2ccc(NS(=O)(=O)c3ccc(C(C)(C)C)cc3)cc2c1C(=O)Nc1ccccc1 | 5 | 33* | 1 | 3 | 34
Oc1c(Br)cc(Br)cc1C=Nc1ccc2[nH]ncc2c1 | 8 | 30* | 0 | 2 | 10
Cc1cccc(Nc2n[nH]c(=S)s2)c1C | -1 | 32* | 0 | . | 44
CCCCNC(=O)C(NC(=O)Cc1cc(OC)cc(OC)c1)C(=O)c1ccccc1 (configuration not stated) | -2 | . | 0 | . | .
CC(C)CN1C(=O)CSCC1(C)C(=O)NCc1ccccc1 (configuration not stated) | 4 | . | 0 | . | .
Cc1ccc(Cc2cnc(NC(=O)/C(C#N)=C/c3ccc(-c4ccccc4[N+](=O)[O-])o3)s2)cc1 | 2 | 29* | 0 | 15 | -1
COc1ccccc1CNC(=O)C1(C)CCN1C(=O)Cc1ccc(-c2ccccc2)cc1 (configuration not stated) | -1 | -4 | 1 | -19 | .
O=C(Nc1cccc(S(=O)(=O)NC2=NCCCCC2)c1)c1cc(-c2ccco2)nc2ccccc12 | 2 | 46* | 0 | 15 | 59*
Cc1ccc(CN(C)C(=O)c2cccc(S(=O)(=O)N3CCc4ccccc4C3)c2)o1 | -2 | 0 | 0 | -17 | .
O=c1cc(-c2ccccc2)oc2cc(OCc3ccccc3)cc(O)c12 | 4 | -1 | 0 | 2 | .
CC(=O)c1cccc(OCC(O)CNCCc2ccc(Cl)cc2)c1 (configuration not stated) | 0 | -11 | 0 | . | .
Cc1ccc(-c2cc(-c3ccco3)c3c(N)c(C(=O)NN)oc3n2)cc1 | 3 | 28* | 0 | 3 | 1
C[C@H](CO)N1C[C@H](C)[C@@H](CN(C)S(=O)(=O)c2ccccc2)Oc2ccc(NS(=O)(=O)c3cccs3)cc2C1=O | -3 | -3 | 0 | . | .
Cc1cc([N+](=O)[O-])ccc1NC(=O)Cc1ccc(F)cc1 | 3 | 0 | 0 | -21 | .
N#Cc1ccc(OCC(=O)NCC2COc3ccccc3O2)cc1 (configuration not stated) | 1 | 5 | 0 | 6 | .
SMILES | MPTP block | NadD block | aDG glyco up | TAG inh | NadD conf
CC12CCC(=O)N1C(C(=O)Nc1cc(Cl)ccc1N1CCCC1)CS2 (configuration not stated) | -1 | -3 | 0 | -3 | .
Clc1ccc(C2=Nn3c(nnc3-c3cc(-c4ccccc4)n[nH]3)SC2)cc1 | 3 | 45* | 0 | . | 30
CC(=O)Nc1cccc(NC(=O)NC2CC(=O)N(c3ccc4c(c3)OCCO4)C2)c1 (configuration not stated) | -1 | -2 | 0 | -3 | .
N=c1n(CCN2CCOCC2)c2ccccc2n1CC(=O)c1cccc([N+](=O)[O-])c1 | 0 | -14 | 1 | 15 | .
O=C(/C=C/c1ccco1)NC(=S)Nc1nc(-c2ccc3ccccc3c2)cs1 | 4 | 30* | -1 | . | 2
O=C(NCc1ccco1)C12CN(Cc3ccccc3)CC1C(c1cccc([N+](=O)[O-])c1)=NO2 (configuration not stated) | 0 | 36* | 0 | 16 | 12
COc1cc(/C=C2/C(=N)N3N=C(C)SC3=NC2=O)ccc1OS(=O)(=O)c1ccc(C)cc1 | 2 | 1 | 0 | . | .
C=CCn1c(=O)/c(=C/c2ccc(C)o2)s/c1=C(/C#N)C(=O)c1ccccc1 | 2 | 30* | 0 | 6 | 3
C=C(C)[C@@H]1CCC2(C(=O)O)CC[C@]3(C)[C@H](CC[C@@H]4[C@@]5(C)CCC(=O)C(C)(C)[C@@H]5CC[C@]43C)[C@@H]12 (some centres not stated) | 11 | 48* | 0 | 11 | 21
C=CC[C@@H](CC(=O)N[C@@H](CO)Cc1ccccc1)C(=O)N[C@H](COC(=O)[C@@H](CC=C)Cc1ccc(F)cc1)C(C)(C)C | 1 | -7 | 0 | 22 | .
Cc1ncc([N+](=O)[O-])n1CCOC(=O)C12CC3CC(CC(C3)C1)C2 | -1 | 1 | 0 | 5 | .
CCCCOc1ccccc1NC(=O)CC1Nc2ccccc2NC1=O (configuration not stated) | 0 | 31* | 0 | . | 34
COc1ccc([C@H]2[C@H](C(=O)OC(C)(C)C)N3N=Cc4ccccc4C3C23C(=O)c2ccccc2C3=O)c(OC)c1 (some centres not stated) | 1 | 5 | 1 | . | .
Cc1noc(C)c1NC(=O)Nc1cccc2c1O[C@H](CN(C)C(=O)NC1CCCCC1)[C@@H](C)CN([C@H](C)CO)C2=O | -1 | -2 | 0 | 5 | .
Oc1csc(Cc2nc(-c3ccc4ccccc4c3)cs2)n1 | 3 | 56* | 0 | 16 | 38
O=C1CC(N2CCN(S(=O)(=O)c3ccccc3F)CC2)C(=O)N1c1ccc(F)cc1F (configuration not stated) | 0 | -4 | 0 | 7 | .
O=C(NC(=S)Nc1ccc(N2CCCC2)cc1)c1ccccc1[N+](=O)[O-] | 1 | 33* | -1 | . | 6
CC(C)C[C@H]1CN([C@@H](Cc2ccc(O)cc2)CN2CCC[C@@H]2CN2C(=O)C(=O)NC[C@@H]2Cc2ccccc2)C(=O)C(=O)N1CC1CCCCCC1 | 0 | 29 | 0 | -6 | .
O=C(Nc1ccc(C(F)(F)F)cc1)C1CCCCN1S(=O)(=O)c1ccccc1 (configuration not stated) | 8 | -5 | 0 | -30 | .
COc1ccc(C(C[N+](=O)[O-])c2c(C)cc3ccccn23)cc1 (configuration not stated) | -1 | 4 | 0 | 20 | .
